{
  "source": "PubChem BioAssay (EPA / NIEHS)",
  "key": {"[1]": {"target": "human Retinoid X Receptor beta (RXRb), RXRB (gene 6257) (UniProt P28702)", "sequence (P28702 whole entry, looked up, the tested form may be a part)": "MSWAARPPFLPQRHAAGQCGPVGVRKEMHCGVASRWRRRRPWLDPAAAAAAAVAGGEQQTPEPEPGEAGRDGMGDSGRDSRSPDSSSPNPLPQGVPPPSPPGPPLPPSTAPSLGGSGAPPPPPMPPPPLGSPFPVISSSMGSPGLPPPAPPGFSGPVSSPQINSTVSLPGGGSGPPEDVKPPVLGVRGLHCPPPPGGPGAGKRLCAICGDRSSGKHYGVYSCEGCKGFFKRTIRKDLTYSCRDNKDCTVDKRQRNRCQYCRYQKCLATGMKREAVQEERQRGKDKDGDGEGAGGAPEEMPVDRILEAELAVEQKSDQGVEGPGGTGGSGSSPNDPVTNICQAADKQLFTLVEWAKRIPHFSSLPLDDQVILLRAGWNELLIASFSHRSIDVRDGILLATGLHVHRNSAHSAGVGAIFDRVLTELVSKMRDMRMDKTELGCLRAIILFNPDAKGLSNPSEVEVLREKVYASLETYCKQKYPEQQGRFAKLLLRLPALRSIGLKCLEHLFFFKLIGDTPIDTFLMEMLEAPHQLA", "test": "ATG_RXRb_TRANS: Attagene TRANS-FACTORIAL HepG2 Assay for human Retinoid X Receptor beta (RXRb) (AID 2283013; active = hit-call score of the fitted dose curve at least 0.9, where 1 is the maximum)", "summary_of_the_method": "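HepG2 cells were transiently transfected with multiplexed GAL4-UAS reporters and a chimeric RXRb-Gal4 construct, then exposed for 24 h. Reporter mRNA was quantified by RT-PCR, FAM labeling, HpaI digestion and capillary electrophoresis; gain of signal was scored against DMSO.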"}, "[2]": {"read-out": "E-selectin (Homo sapiens) (UniProt P16581)", "test": "BSK_3C_Eselectin: BioMAP Diversity Plus: 3C Assay for Eselectin Biomarker Activity (AID 2283015)", "conditions": "primary human endothelial cells (HUVEC); actives raise or lower the signal", "summary_of_the_method": "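E-selectin ELISA readout, fitted bidirectionally relative to DMSO, taken 24 h post-dosing in HUVEC cultures of the 3C system. Overt cytotoxicity tracked with sulforhodamine B staining of parallel wells.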"}, "[3]": {"read-out": "Interleukin-1 alpha (IL1a), IL1A (gene 3552)", "test": "BSK_BE3C_IL1a: BioMAP Diversity Plus: BE3C Assay for Interleukin-1 alpha (IL1a) Biomarker Activity (AID 2283016)", "conditions": "primary human bronchial epithelial cells; actives raise or lower the signal", "summary_of_the_method": "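Human primary bronchial epithelial cells, 24 h chemical exposure; IL-1a quantified by ELISA, fitted bidirectionally against DMSO. Cytotoxicity assessed in parallel by SRB total-protein staining at the time of measurement.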"}, "[4]": {"read-out": "Monocyte Chemoattractant Protein-1 (MCP1), CCL2 (gene 6347)", "test": "BSK_3C_MCP1: BioMAP Diversity Plus: 3C Assay for Monocyte Chemoattractant Protein-1 (MCP1) Biomarker Activity (AID 2283017)", "conditions": "primary human endothelial cells (HUVEC); actives raise or lower the signal", "summary_of_the_method": "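MCP-1 was measured by ELISA 24 h after dosing in primary HUVEC 3C cultures and fitted in both directions relative to DMSO; cytotoxicity was checked by SRB total-protein staining in parallel wells.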"}, "[5]": {"read-out": "Monocyte Chemoattractant Protein-1 (MCP1), CCL2 (gene 6347)", "test": "BSK_4H_MCP1: BioMAP Diversity Plus: 4H Assay for Monocyte Chemoattractant Protein-1 (MCP1) Biomarker Activity (AID 2283018)", "conditions": "primary human endothelial cells (HUVEC); actives raise or lower the signal", "summary_of_the_method": "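Human umbilical vein endothelial cells (4H system) exposed to chemicals for 24 h in 96-well format. MCP-1 measured by ELISA; bidirectional fitting against DMSO, with SRB total-protein staining in parallel cultures for cytotoxicity.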"}, "[6]": {"read-out": "Human Leukocyte Antigen - DR isotype (HLADR), HLA-DRA (gene 3122)", "test": "BSK_3C_HLADR: BioMAP Diversity Plus: 3C Assay for Human Leukocyte Antigen - DR isotype (HLADR) Biomarker Activity (AID 2283019)", "conditions": "primary human endothelial cells (HUVEC); actives raise or lower the signal", "summary_of_the_method": "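Bidirectional fitting against DMSO was applied to the HLA-DR ELISA signal from human umbilical vein endothelial cells, 24 h post-dose. Cytotoxicity came from parallel SRB total-protein staining; 3C proliferation was counted by SRB at 48 h.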"}, "[7]": {"read-out": "Interleukin-8 (IL8), CXCL8 (gene 3576)", "test": "BSK_3C_IL8: BioMAP Diversity Plus: 3C Assay for Interleukin-8 (IL8) Biomarker Activity (AID 2283020)", "conditions": "primary human endothelial cells (HUVEC); actives raise or lower the signal", "summary_of_the_method": "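Primary human umbilical vein endothelial cells were dosed for 24 h. IL-8 was quantified by ELISA and fitted bidirectionally against DMSO. Cytotoxicity was assessed in parallel cultures by SRB staining at 560 nm.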"}, "[8]": {"target": "human Thyroid Receptor alpha (THRa1), THRA (gene 7067) (UniProt P10827)", "sequence (P10827 whole entry, looked up, the tested form may be a part)": "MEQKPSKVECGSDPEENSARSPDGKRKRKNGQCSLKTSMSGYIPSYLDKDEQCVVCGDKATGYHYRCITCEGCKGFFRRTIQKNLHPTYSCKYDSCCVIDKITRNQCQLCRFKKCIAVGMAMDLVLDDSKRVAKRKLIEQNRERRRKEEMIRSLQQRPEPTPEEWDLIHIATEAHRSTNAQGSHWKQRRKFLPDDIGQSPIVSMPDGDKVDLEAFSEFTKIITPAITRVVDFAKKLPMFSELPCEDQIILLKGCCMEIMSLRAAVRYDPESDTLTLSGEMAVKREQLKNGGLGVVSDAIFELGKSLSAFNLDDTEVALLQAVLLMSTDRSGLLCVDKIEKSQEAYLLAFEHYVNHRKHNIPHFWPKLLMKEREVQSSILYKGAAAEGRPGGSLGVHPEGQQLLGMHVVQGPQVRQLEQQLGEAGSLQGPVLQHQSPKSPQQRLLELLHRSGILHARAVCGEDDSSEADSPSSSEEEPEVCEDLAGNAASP", "test": "ATG_THRa1_TRANS: Attagene TRANS-FACTORIAL HepG2 Assay for human Thyroid Receptor alpha (THRa1) (AID 2283014; active = hit-call score of the fitted dose curve at least 0.9, where 1 is the maximum)", "summary_of_the_method": "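Transcripts from GAL4-UAS-driven reporters, measured after 24 h compound exposure by RT-PCR plus capillary electrophoresis of 6-FAM-labeled fragments, were fitted for gain of signal relative to DMSO. Cells: transiently transfected HepG2 expressing NR-Gal4 chimeras.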"}},
  "note": "Records with an inconclusive call do not appear. Activity calls are given as the source filed them. Rule for the calls, unless noted: active = hit-call score of the fitted dose curve at least 0.9, where 1 is the maximum; inactive = score below 0.9.",
  "data": [
    {"smiles": "COCN(COC)c1nc(N(COC)COC)nc(N(COC)COC)n1", "values": [
      {"measurement": "outcome", "setting": "[1]", "value": "inactive"},
      {"measurement": "outcome", "setting": "[2]", "value": "inactive"},
      {"measurement": "outcome", "setting": "[3]", "value": "inactive"},
      {"measurement": "outcome", "setting": "[4]", "value": "inactive"},
      {"measurement": "outcome", "setting": "[5]", "value": "inactive"},
      {"measurement": "outcome", "setting": "[6]", "value": "inactive"},
      {"measurement": "outcome", "setting": "[7]", "value": "inactive"}
    ]},
    {"smiles": "FC(F)(F)C(F)(F)C(F)(F)Br", "values": [
      {"measurement": "outcome", "setting": "[1]", "value": "inactive"},
      {"measurement": "outcome", "setting": "[8]", "value": "inactive"}
    ]},
    {"smiles": "O=S(=O)(c1ccc(OCc2ccccc2)cc1)c1ccccc1O", "values": [
      {"measurement": "outcome", "setting": "[8]", "value": "inactive"}
    ]},
    {"smiles": "O=C(Nc1cccc([N+](=O)[O-])c1)c1cc2ccccc2cc1O", "values": [
      {"measurement": "outcome", "setting": "[1]", "value": "inactive"},
      {"measurement": "AC50", "setting": "[8]", "value": "17.5 µM (active)"}
    ]},
    {"smiles": "CCCCC(CC)C(=O)OCCOCCOCCOCCOC(=O)C(CC)CCCC", "note": "(stereo not given)", "values": [
      {"measurement": "AC50", "setting": "[2]", "value": "13.6 µM (active)"},
      {"measurement": "outcome", "setting": "[3]", "value": "inactive"},
      {"measurement": "outcome", "setting": "[4]", "value": "inactive"},
      {"measurement": "outcome", "setting": "[5]", "value": "inactive"},
      {"measurement": "AC50", "setting": "[6]", "value": "11.4 µM (active)"},
      {"measurement": "outcome", "setting": "[7]", "value": "inactive"}
    ]},
    {"smiles": "CC1COCc2cc3c(cc21)C(C)(C)C(C)C3(C)C", "note": "(stereo not given)", "values": [
      {"measurement": "AC50", "setting": "[1]", "value": "8.91 µM (active)"},
      {"measurement": "outcome", "setting": "[8]", "value": "inactive"}
    ]},
    {"smiles": "O=C(NCc1ncc(C(F)(F)F)cc1Cl)c1c(Cl)cccc1Cl", "values": [
      {"measurement": "outcome", "setting": "[1]", "value": "inactive"},
      {"measurement": "outcome", "setting": "[2]", "value": "inactive"},
      {"measurement": "outcome", "setting": "[3]", "value": "inactive"},
      {"measurement": "outcome", "setting": "[4]", "value": "inactive"},
      {"measurement": "outcome", "setting": "[5]", "value": "inactive"},
      {"measurement": "outcome", "setting": "[6]", "value": "inactive"},
      {"measurement": "outcome", "setting": "[7]", "value": "inactive"}
    ]},
    {"smiles": "CCCCCCCCCCCCOC(=O)c1cc(O)c(O)c(O)c1", "values": [
      {"measurement": "outcome", "setting": "[8]", "value": "inactive"}
    ]},
    {"smiles": "COc1cc([N+](=O)[O-])ccc1N", "values": [
      {"measurement": "outcome", "setting": "[1]", "value": "inactive"},
      {"measurement": "outcome", "setting": "[8]", "value": "inactive"}
    ]},
    {"smiles": "Clc1ccc(Nc2nnc(Cc3ccncc3)c3ccccc23)cc1", "values": [
      {"measurement": "AC50", "setting": "[2]", "value": "2.36 µM (active)"},
      {"measurement": "AC50", "setting": "[3]", "value": "1.67 µM (active)"},
      {"measurement": "outcome", "setting": "[4]", "value": "inactive"},
      {"measurement": "outcome", "setting": "[5]", "value": "inactive"},
      {"measurement": "outcome", "setting": "[6]", "value": "inactive"},
      {"measurement": "outcome", "setting": "[7]", "value": "inactive"}
    ]},
    {"smiles": "O=C1OC(=O)c2cc(-c3ccc4c(c3)C(=O)OC4=O)ccc21", "values": [
      {"measurement": "outcome", "setting": "[8]", "value": "inactive"}
    ]},
    {"smiles": "O=C(CCCN1CCC(O)(c2ccc(Cl)cc2)CC1)c1ccc(F)cc1", "values": [
      {"measurement": "outcome", "setting": "[1]", "value": "inactive"},
      {"measurement": "outcome", "setting": "[8]", "value": "inactive"},
      {"measurement": "outcome", "setting": "[2]", "value": "inactive"},
      {"measurement": "outcome", "setting": "[3]", "value": "inactive"},
      {"measurement": "outcome", "setting": "[4]", "value": "inactive"},
      {"measurement": "outcome", "setting": "[5]", "value": "inactive"},
      {"measurement": "outcome", "setting": "[6]", "value": "inactive"},
      {"measurement": "AC50", "setting": "[7]", "value": "9.25 µM (active)"}
    ]},
    {"smiles": "Oc1ccc(Cc2ccccc2O)cc1", "values": [
      {"measurement": "outcome", "setting": "[8]", "value": "inactive"},
      {"measurement": "outcome", "setting": "[2]", "value": "inactive"},
      {"measurement": "outcome", "setting": "[3]", "value": "inactive"},
      {"measurement": "outcome", "setting": "[4]", "value": "inactive"},
      {"measurement": "outcome", "setting": "[5]", "value": "inactive"},
      {"measurement": "outcome", "setting": "[6]", "value": "inactive"},
      {"measurement": "outcome", "setting": "[7]", "value": "inactive"}
    ]},
    {"smiles": "CCc1cccc(CC)c1N(COC)C(=O)CS(=O)(=O)O", "values": [
      {"measurement": "outcome", "setting": "[8]", "value": "inactive"}
    ]},
    {"smiles": "CN(C)CCOC(c1ccccc1)c1ccccc1", "values": [
      {"measurement": "outcome", "setting": "[2]", "value": "inactive"},
      {"measurement": "outcome", "setting": "[3]", "value": "inactive"},
      {"measurement": "outcome", "setting": "[4]", "value": "inactive"},
      {"measurement": "AC50", "setting": "[5]", "value": "0.351 µM (active)"},
      {"measurement": "outcome", "setting": "[6]", "value": "inactive"},
      {"measurement": "outcome", "setting": "[7]", "value": "inactive"}
    ]},
    {"smiles": "COc1cccc(O)c1", "values": [
      {"measurement": "outcome", "setting": "[1]", "value": "inactive"},
      {"measurement": "outcome", "setting": "[8]", "value": "inactive"},
      {"measurement": "outcome", "setting": "[2]", "value": "inactive"},
      {"measurement": "outcome", "setting": "[3]", "value": "inactive"},
      {"measurement": "outcome", "setting": "[4]", "value": "inactive"},
      {"measurement": "outcome", "setting": "[5]", "value": "inactive"},
      {"measurement": "outcome", "setting": "[6]", "value": "inactive"},
      {"measurement": "outcome", "setting": "[7]", "value": "inactive"}
    ]},
    {"smiles": "COc1cc(OC)nc(NC(=O)NS(=O)(=O)Nc2ccccc2C(=O)N(C)C)n1", "values": [
      {"measurement": "outcome", "setting": "[2]", "value": "inactive"},
      {"measurement": "outcome", "setting": "[3]", "value": "inactive"},
      {"measurement": "outcome", "setting": "[4]", "value": "inactive"},
      {"measurement": "outcome", "setting": "[5]", "value": "inactive"},
      {"measurement": "outcome", "setting": "[6]", "value": "inactive"},
      {"measurement": "outcome", "setting": "[7]", "value": "inactive"}
    ]},
    {"smiles": "O=C1c2ccccc2C(=O)c2c(O)c(O)cc(O)c21", "values": [
      {"measurement": "outcome", "setting": "[1]", "value": "inactive"},
      {"measurement": "AC50", "setting": "[8]", "value": "21.4 µM (active)"}
    ]}
  ]
}
